# Bioassay records: PubChem BioAssay, National Center for Advancing Translational Sciences (NCATS)
# AMA1 RON2 block = inhibitors of Plasmodium falciparum AMA1-RON2 interaction; 360,000 tested, 0.2% active; AlphaScreen AMA1-biotinylated RON2 peptide binding; AID 720542; Potency, µM (top dose mostly 58.2 µM), hits mostly inhibitors; also: nearly all actives have a fitted effect of over 45% in size
#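 AMA1 (3D7) with his tag at 25 nM final met compounds first, then biotinylated RON2 peptide at 25 nM; detection used donor plus acceptor beads, 10 µg/mL apiece, read by AlphaScreen after 30 min at room temperature.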
# Pf growth 96h = P. falciparum growth inhibition at 96 hours | P. falciparum luciferase reporter growth, 96 h | Potency, µM (titrated, usually from 28.7 µM), usual class: inhibitors | 320,000 tested, 6.9% active | AID 504834
#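 Plates of compound plus infected erythrocytes (2% hematocrit, 0.05% parasitemia final) incubate 96 hours, 37 C, 5% CO2. Detection reagent added; reduced luminescence from the parasites' luciferase reporter flags inhibition.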
# SARS PLpro yeast = SARS-CoV PLP inhibition in yeast; 330,000 tested, 0.19% active; Potency, µM (top dose mostly 32.9 µM), most hits filed as activators; S. cerevisiae expressing SARS-CoV PLpro, growth rescue; AID 485353; calls by dose curve; also: nearly all actives have a fitted effect of over 55% in size
# Shiga inhibitor = blocks Shiga toxin action in Vero cells | inhibition, % at 38.7 µM | Vero cells, Shiga toxin protein synthesis inhibition reporter | 290,000 tested, 9.2% active; in the data active = inhibition mostly above about 28%, no sharp cut-off; inactive = mostly below about 43%
# Pf growth 48h = P. falciparum growth inhibition at 48 hours (one generation); Potency, µM (top dose mostly 28.7 µM), hits mostly inhibitors; AID 504832; 310,000 tested, 5.9% active; P. falciparum luciferase growth in erythrocytes, 48 h
#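 First compound was added to culture medium, then infected red cells at 0.1% parasitemia and 2% hematocrit (final). After incubation at 37 C under 5% CO2, luciferase detection reagent was dispensed and light output recorded.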
# Cycloheximide cs = counter-screen hit for Shiga toxin inhibitors, cycloheximide; 300,000 tested, 12% active; cell reporter, cycloheximide protein synthesis inhibition counterscreen; max response, %; in the data active = max response mostly above about 13%, no sharp cut-off; inactive = mostly below about 14%; also: read at 38.3 µM for the half of the compounds with a filed dose
# A number is an active result; . = inactive; ? = inconclusive; / = no result given. Rows were chosen to be rich in hits. Some 19% of all compounds tested hit in one or more screens of this group. Unless noted, calls follow the shape of the dose curve; as a rule, active = well fitted curve in the direction sought with a large enough effect; inconclusive = small, poorly fitted or top-dose-only effect, or another doubt; inactive = no such curve, though single readings can be large; an effect the other way counts as inactive or inconclusive.
SMILES,AMA1 RON2 block,Pf growth 96h,SARS PLpro yeast,Shiga inhibitor,Pf growth 48h,Cycloheximide cs
O=C(O)c1cc(N2C(=O)C3CC=CCC3C2=O)ccc1NCc1cccnc1 (stereo unspecified),.,.,.,.,/,.
NNC(=O)c1ccc(S(=O)(=O)N2CCc3ccccc32)cc1,.,.,.,.,12µM,.
CN1CCc2c(sc(/N=C/c3c[nH]c4ccccc34)c2C(N)=O)C1,.,3.7µM,.,.,4.1µM,.
COc1ccc(C(C(=O)NCc2ccc(F)cc2)N(C(=O)c2csnn2)C2CC2)cc1 (stereo unspecified),.,.,.,.,.,.
COc1ccc(NC(=S)N2CCN(S(=O)(=O)c3ccc(F)cc3)CC2)cc1OC,.,.,.,.,?,.
Clc1ccccc1Cn1c(/C=C/c2ccco2)nc2ccccc21,.,?,.,131.5,?,90.0
Cc1cc(C(=O)NCc2cccnc2)no1,.,/,.,.,.,.
Cc1cc(S(=O)(=O)N2CCCCC2)ccc1OCC(=O)N1CCCC1,.,?,.,.,.,.
O=C(COc1coc(CN2CCc3ccccc3C2)cc1=O)Nc1cccc([N+](=O)[O-])c1,.,?,.,/,12µM,/
Cn1c(=O)c2c(ncn2CCO)n(C)c1=O,.,4.3µM,.,.,.,.
O=C(O)c1cc(N/N=C/c2ccc(-c3ccccc3)cc2)ccc1Cl,.,.,.,131.9,.,99.5
O=C(CCCN1C(=O)c2ccccc2C1=O)NCCCN1CCOCC1,.,/,.,.,.,.
Cc1ccc(C(=O)NCC(=O)NCC(=O)OCC(=O)c2cccs2)cc1,.,.,.,.,.,.
Cc1ccc(OCC(=O)N2CCCCCC2)c(C)c1,.,/,.,.,.,10
COc1ccc(C(=O)/C=C/c2ccc(C)cc2)c(OC(=O)c2ccc([N+](=O)[O-])cc2)c1,.,.,.,.,.,32
Clc1ccc2nc(-c3ccccc3)cn2c1,.,.,.,44,.,34
O=C1NCCCN1C1OC(CO)C(O)C1O (stereo unspecified),.,/,/,/,/,/
COc1ccc(OC)c(NC(=O)CSc2ncccn2)c1,.,.,.,.,/,.
CC(C)=CCCC(C)CN1CCC(n2nccc2NC(=O)c2ccc3c(c2)OCO3)CC1 (stereo unspecified),.,?,.,.,10µM,.
Cc1c(C(=O)NCc2ccccc2)sc(=O)n1Cc1ccccc1F,.,/,/,/,/,/
COc1cccc(CN2CCN(CCCc3ccccc3)C(CCO)C2)c1O (stereo unspecified),.,7.4µM,.,.,.,.
O=C(/C=C/c1cccc(F)c1)OCC(=O)N1CCCc2ccccc21,.,.,.,/,.,/
CC(=O)c1ccc(NC(=O)c2ccccc2-c2ccccc2C(=O)O)cc1,.,4.65µM,.,.,.,.
OCC[C@@H]1C[C@H](O)[C@@H](O)[C@]2(Cc3ccccc3CO2)O1,.,.,.,.,.,.
C/C(=N\NC(=O)Cc1ccccc1)c1ccc(Br)s1,.,.,.,.,.,.
SMILES,AMA1 RON2 block,Pf growth 96h,SARS PLpro yeast,Shiga inhibitor,Pf growth 48h,Cycloheximide cs
CCOc1ccc(N(CC(=O)Nc2ccc(C)c(C)c2)S(=O)(=O)c2c(C)[nH]c(=O)[nH]c2=O)cc1,.,.,.,.,.,.
CC(=O)c1ccc(NC(=O)N2CCN(c3cccc(Cl)c3)CC2)cc1,.,?,.,.,4.7µM,.
COc1ccc(N(CC(=O)Nc2ccc(F)cc2)S(=O)(=O)c2ccccc2[N+](=O)[O-])c(OC)c1,.,.,.,.,?,.
O=C1NN(c2ccc(F)cc2)C(=O)/C1=C/c1cccs1,.,.,.,.,.,.
C[N+](C)(C)CCN(Cc1ccc(Cl)cc1)c1ccccn1,.,2.3µM,.,.,6.6µM,.
Cn1c(CCCNC(=O)c2ccco2)nc2ccccc21,.,/,/,/,/,/
CCOc1cccc2cc(C(=O)NCc3ccc(C)cc3)c(=N)oc12,.,.,.,.,.,.
Cc1ccc(Cl)c(OCC(=O)OC(C)C(=O)NC2CC2)c1 (stereo unspecified),.,.,.,/,.,/
